# Test results taken from PubChem BioAssay (NCATS).
# Where “and” joins values, the source holds several entries; their conditions need not be identical. Equal values may be shown once. Unmarked numbers belong to inactive results. Inconclusive results are not listed. Where a call stands in place of a potency, no number is given. Calls of active or inactive are those of the source. Unless noted, calls come from the whole dose curve; as a rule, active = well fitted curve in the direction sought with a large enough effect; inconclusive = small, poorly fitted or top-dose-only effect, or another doubt; inactive = no such curve, though single readings can be large; an effect the other way counts as inactive or inconclusive.
# Tests used:
# [1] = Cell Viability - MRC5 (AID 434; calls by dose curve;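 note: potency is the fitted concentration of half-maximal effect; cells exposed to compound for 40 hours at 37 °C; potency reflects cytotoxicity seen as loss of intracellular ATP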); details: MRC5 lung fibroblast viability, qHTS
# Outline: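 qHTS cytotoxicity in human lung fibroblast MRC5 cells; 40 hr treatment, 37 °C; cellular ATP by luciferase luminescence; DMSO = 0%, 100 uM tamoxifen = 100% inhibition; Hill-fit AC50.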
# [2] = Cellular Toxicity (caspase-3) HepG2 (AID 654); details: HepG2 caspase-3 activation, luminescence; series mostly up to 92.2 µM;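 note: cells exposed to compound for 16 hours before reading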
# Outline: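 HepG2 cells (1500/well) in complete medium were treated with compounds for 16 hr at 37 °C. Caspase-3/7 activity was then read as luminescence from peptide-aminoluciferin cleavage. AC50 came from Hill fits, normalized to DMSO and 100 uM tamoxifen.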
# [3] = Cellular Toxicity (caspase-3) HUV-EC-C (AID 656); details: HUV-EC-C cells, caspase-3 activation (apoptosis); series mostly up to 92.2 µM
# Outline: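 HUV-EC-C endothelial cells, 1000/well, were pre-incubated 5 hr at 37°C, then exposed to compounds for 16 hr at 37°C. Caspase-Glo 3/7 luminescence was read after 20 min at room temperature. AC50 came from Hill fits, normalized to DMSO and 100 uM tamoxifen.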
# [4] = Cellular Toxicity (caspase-3) SHSY5Y (AID 657); details: SH-SY5Y caspase-3 activation; series mostly up to 91.7 µM
# Outline: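 SH-SY5Y human neuroblastoma cells (1500/well) were treated with compounds for 16 h at 37 °C, then Caspase-Glo 3/7 luminescence was read after 1 h at room temperature. Data normalized to DMSO and 10 uM staurosporine; AC50 from Hill fits.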
# [5] = Cellular Toxicity (caspase-3) BJ (AID 658); details: BJ fibroblasts, luminescence; Potency: caspase-3 activation; series mostly up to 91.7 µM
# Outline: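 Readout: Caspase-Glo 3/7 luminescence increase in BJ cells after 16 hr treatment at 37 °C. Staurosporine and tamoxifen served as positive controls; AC50 values came from Hill modelling of data normalized to DMSO and 10 uM staurosporine.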
# [6] = Cellular Toxicity (caspase-3) MRC-5 (AID 659); details: MRC-5 cells, luminescence, normalized: DMSO 0%, 10 µM staurosporine 100%; series mostly up to 91.7 µM
# Outline: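 Concentration-dependent caspase 3/7 activation is measured in human normal lung fibroblasts (MRC-5) following 16-hour treatment. AC50 values come from standard Hill-equation modeling of luminescence normalized to DMSO and 10 uM staurosporine.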
# [7] = Cellular Toxicity (caspase-3) Mesangial (AID 660); details: mesangial cells, normalized: DMSO 0%, 100 µM tamoxifen 100%; series mostly up to 91.7 µM;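 note: cells exposed to compound for 16 h before the caspase read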
# Outline: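 Human renal glomerular mesangial cells (1000/well) were treated with compounds for 16 h at 37 °C in complete medium, then caspase 3/7 activity was read by Caspase-Glo luminescence. Data were normalized to DMSO and 100 uM tamoxifen; AC50 from Hill fits.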
# [8] = Cellular Toxicity (caspase-3) SK-N-SH (AID 661); details: SK-N-SH caspase-3 activation, qHTS, DMSO as zero, staurosporine as full; series mostly up to 91.7 µM
# Outline: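 SK-N-SH human neuroblastoma cells (1500/well) were treated with compounds for 16 hr at 37 °C in complete medium; caspase 3/7 activity was read by Caspase-Glo luminescence. AC50 came from Hill fits of data normalized to DMSO and 10 uM staurosporine.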
# [9] = Cellular Toxicity (caspase-3) H-4-II-E (AID 663); details: H-4-II-E rat hepatoma; Potency: caspase-3 activation; series mostly up to 92.2 µM;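 note: cells exposed to compound for 16 hr before readout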
# Outline: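 Apoptosis induction is scored as increased luminescence from caspase 3/7 substrate cleavage in rat hepatoma H-4-II-E cells exposed to compound for 16 hr. Activity is scaled between DMSO and 100 uM tamoxifen.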
# [10] = Cellular Toxicity (caspase-3) Hek293 (AID 664); details: HEK293 caspase-3 activation, DMSO = 0%, 100 µM tamoxifen = 100%; at 92.2 µM (top of the series);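 note: cells exposed to compound for 16 h at 37 °C before readout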
# Outline: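 HEK293 cells were exposed to compounds in complete medium for 16 hr at 37 °C, then caspase-3/7 activity was read by Caspase-Glo 3/7 luminescence after 20 min at room temperature. Data normalized to DMSO and 100 uM tamoxifen; AC50 from Hill fits.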
# [11] = Cellular Toxicity (caspase-3) N2a (AID 665); details: N2a cells, luminescence, normalized: DMSO 0%, 10 µM staurosporine 100%; series mostly up to 92.2 µM;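 note: compound exposure lasted 16 h at 37 °C before readout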
# Outline: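 Mouse N2a neuroblastoma cells (1500/well) were treated with compounds for 16 h at 37 °C, then caspase-3/7 activity was read by Caspase-Glo luminescence after 1 h at room temperature. Data were normalized to DMSO and 10 uM staurosporine; AC50 from Hill fits.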
# [12] = Cellular Toxicity (caspase-3) Renal Proximal Tubule (AID 667); details: renal proximal tubule cells, primary cells freshly taken from rat; Potency: caspase-3 activation; series mostly up to 91.7 µM;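 note: cells exposed to compound for 16 hours at 37 °C before detection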
# Outline: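 Primary rat proximal tubule cells, 1000/well, 5 h plating at 37 °C, then compound 16 h at 37 °C. Caspase-Glo 3/7 reagent, 1 h RT, luminescence. Normalized to DMSO (basal) and 10 uM staurosporine (100%); Hill-fit AC50.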
# [13] = MultiTox-Fluor Cytotoxicity Assay - LYMP1-001 - Dead Cells (AID 946); details: LYMP1-001 lymphoblastoid cells, dead-cell protease fluorescence; series mostly up to 92.2 µM; note: potency is the fitted concentration of half-maximal effect
# Outline: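 LYMP1-001 lymphoblastoid cells (2500/well) treated 16 h at 37 C. Dead-cell protease cleavage of bis-AAF-R110 read at Ex/Em 485/520. Normalized to DMSO and 15 uM tetraoctylammonium bromide; AC50 from Hill fits.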
# [14] = MultiTox-Fluor Cytotoxicity Assay - LYMP1-003 - Dead Cells (AID 961); details: LYMP1-003 lymphoblastoid cells, dead-cell protease fluorescence; series mostly up to 92.2 µM; note: nearly all actives have a fitted effect of over 70% in size; note: potency is the fitted concentration of half-maximal effect
# Outline: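 LYMP1-003 human lymphoblastoid cells (2500/well) exposed to compound 16 h at 37 C in complete medium; dead-cell protease read with bis-AAF-R110 fluorescence (Ex/Em 485/520) after 60 min at room temperature. Normalized to DMSO and 15 uM tetraoctylammonium bromide; AC50 from Hill fit.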
# [15] = MultiTox-Fluor Cytotoxicity Assay - LYMP1-003 - Live Cells (AID 962); details: LYMP1-003 lymphoblastoid cells, MultiTox-Fluor live-cell protease fluorescence; series mostly up to 92.2 µM;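 note: cytotoxic hits lower the live-cell protease signal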
# Outline: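 LYMP1-003 human lymphoblastoid cells (2500/well) in complete medium were preincubated 5 hr at 37 C, then exposed to compounds for 16 hr at 37 C. Live-cell protease cleavage of GF-AFC read by fluorescence (Ex/Em 405/510); AC50 from Hill fits.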
# [16] = Cell Viability - LYMP1-003 - Assay at 24 hr (AID 963); details: LYMP1-003 lymphoblastoid cell viability; series mostly up to 92.2 µM
# Outline: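 Human lymphoblastoid LYMP1-003 cells (2500/well) were rested 5 hr at 37 C, then exposed to compounds in complete medium for 24 hr at 37 C. Cellular ATP was quantified by CellTiter-Glo luminescence, and AC50 values came from Hill fits of concentration-response data.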
# [17] = Cell Viability - LYMP1-002 - Assay at 24 hr (AID 993); details: LYMP1-002 lymphoblastoid cells viability; series mostly up to 92.2 µM; note: potency is the fitted concentration of half-maximal effect
# Outline: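 Human lymphoblastoid LYMP1-002 cells, 2500/well in complete medium, were treated with compounds for 24 h at 37 C; intracellular ATP was read by CellTiter-Glo luminescence. AC50 values came from Hill-equation fits of qHTS concentration-response data.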
# [18] = qHTS Assay for Identification of Small Molecule Inducers of Hypoxia Response (AID 2120; active = well fitted curve in the direction sought with a large enough effect in the signal ratio, with a control signal flat, not every such curve was filed as active; the % refers to the signal ratio); details: hypoxia response reporter cells, beta-lactamase ratio readout; series mostly up to 104 µM
# Outline: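 HRE-beta-lactamase reporter in CellSensor HRE-bla ME-180 cells, 2500 cells/well in Opti-MEM with 0.5% dialyzed FBS; compounds tested as titration series, 17 h at 37 degrees C. CCF4 substrate 2.5 h at room temperature; AC50 from 460/530 nm ratio.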
# [19] = target: Peroxisome proliferator-activated receptor alpha (Homo sapiens) (UniProt Q07869); assay: qHTS assay for small molecule agonists of the peroxisome proliferator-activated receptor alpha (PPARalpha) signaling pathway (AID 651778); details: PathHunter PPARalpha complementation, chemiluminescence, 6 h; max response: hits give high values
# Chain of Peroxisome proliferator-activated receptor alpha (Homo sapiens) (Q07869 whole entry, looked up): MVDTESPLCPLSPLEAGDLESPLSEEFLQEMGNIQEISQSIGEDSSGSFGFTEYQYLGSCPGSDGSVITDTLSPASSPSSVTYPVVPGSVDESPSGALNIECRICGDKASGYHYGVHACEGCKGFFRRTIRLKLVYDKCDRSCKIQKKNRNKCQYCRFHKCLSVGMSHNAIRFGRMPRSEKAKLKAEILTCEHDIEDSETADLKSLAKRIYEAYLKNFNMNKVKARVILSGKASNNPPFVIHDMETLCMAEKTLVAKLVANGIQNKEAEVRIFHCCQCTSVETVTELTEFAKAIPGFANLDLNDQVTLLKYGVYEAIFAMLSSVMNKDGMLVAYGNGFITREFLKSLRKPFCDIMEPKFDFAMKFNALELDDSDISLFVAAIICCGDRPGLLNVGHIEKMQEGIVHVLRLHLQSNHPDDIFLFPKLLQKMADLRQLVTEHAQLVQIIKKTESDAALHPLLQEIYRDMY
# Outline: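 Chemiluminescence from complemented enzyme reported PPARalpha activation in cells after 6 hr of compound treatment at 37 C. The detection reagent was incubated for 60 min at room temperature, and compounds were scored as agonists.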
# [20] = qHTS assay for cell viability of the p53RE-bla HCT-116 cell line (AID 743292); details: p53RE-bla HCT-116 viability, ATP luminescence, 16 h; series mostly up to 95 µM; note: nearly all actives have a fitted effect of over 55% in size
# Outline: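 HCT-116 p53RE-bla cells seeded 4,000/well; 5 h at 37 C; compound (DMSO) added; 16 h at 37 C; CellTiter-Glo added, 30 min RT; luminescence read.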
SMILES,Potency [1] [µM],Potency [2],Potency [3],Potency [4],Potency [5],outcome [6],outcome [7],outcome [8],Potency [9],caspase-3 activation [10] [%],outcome [11],Potency [12],Potency [13],Potency [14],Potency [15],Potency [16],Potency [17],Potency [18],max response [19],Potency [20]
Nc1ccc(N=Nc2ccccc2)c(N)c1,> 92,inactive,inactive,inactive,inactive,inactive,inactive,inactive,inactive,-11.8,inactive,inactive,inactive,inactive,inactive,inactive,inactive,inactive,-3.41%,inactive
Cc1ccccc1OCC1CO1 (stereo unspecified),> 92,inactive,inactive,inactive,inactive,inactive,inactive,inactive,inactive,0.226,inactive,inactive,inactive,inactive,inactive,inactive,inactive,inactive,-1.41%,inactive
Brc1ccc(-c2ccccc2)cc1,> 92,inactive,inactive,inactive,inactive,inactive,inactive,inactive,inactive,-0.717,inactive,inactive,inactive,inactive,inactive,inactive,inactive,inactive,-2.37%,inactive
C=CC(=O)CC,> 92,inactive,inactive,inactive,inactive,inactive,inactive,inactive,inactive,0.103,inactive,inactive,inactive,inactive,inactive,inactive,inactive,inactive,8.86%,inactive
NC(=O)c1ccc([N+](=O)[O-])cc1,> 92,inactive,inactive,inactive,inactive,inactive,inactive,inactive,inactive,0.417,inactive,inactive,inactive,inactive,inactive,inactive,inactive,inactive,-2.18%,inactive
O=c1[nH]ncc2ccccc12,> 92,inactive,inactive,inactive,inactive,inactive,inactive,inactive,inactive,-1.83,inactive,inactive,inactive,inactive,inactive,inactive,inactive,inactive,-3.48%,inactive
C/C=C1/C(=O)C[C@H]2[C@@H]3CCC4=CC(=O)CC[C@]4(C)[C@H]3CC[C@]12C,> 92,inactive,inactive,inactive,inactive,inactive,inactive,inactive,inactive,,inactive,inactive,39.8 µM (active),50.1 µM (active),inactive,,50.1 µM (active),inactive,-2.73%,inactive
Nc1ccc2c(c1)C(=O)c1ccccc1C2=O,> 92,inactive,inactive,inactive,inactive,inactive,inactive,inactive,inactive,-8.84,inactive,inactive,inactive,inactive,inactive,inactive,inactive,inactive,-6.61% and 0.0151%,inactive
CCCCCCCC/C=C\CCCCCCCC(=O)N(CCO)CCO,> 92,inactive,inactive,inactive,inactive,inactive,inactive,inactive,,,inactive,inactive,inactive,inactive,inactive,inactive,inactive,inactive,28.4%,inactive
CCCCCCCCC1CO1 (stereo unspecified),> 92,inactive,inactive,inactive,inactive,inactive,inactive,inactive,inactive,0.315,inactive,inactive,inactive,inactive,inactive,inactive,inactive,inactive,-3.27%,inactive
CN(C)c1ccc(Cc2ccc(N(C)C)cc2)cc1,> 92,inactive,inactive,inactive,inactive,inactive,inactive,inactive,inactive,2.63,inactive,inactive,inactive,inactive,inactive,inactive,inactive,inactive,1.98% and -1.9%,inactive
C[Si](C)(C)Cl,> 92,inactive,inactive,inactive,inactive,inactive,inactive,inactive,inactive,1.84,inactive,inactive,inactive,inactive,inactive,inactive,inactive,inactive,-1.44%,inactive
